Here are results for 4 compounds from PubChem BioAssay.

Calls of active or inactive are those of the source.

Assay [1] is described as follows: optical density shifts of acrAB sulA E. coli – strain DRC41, OD650, 48 h, E. coli filamentation inducer project, primary screen (AID 1152).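 Further: E. coli MC1000 strain DRC41 lacking acrAB efflux pump and sulA.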 To be noted: higher = more signal, called active from +8 up or from −8 down.
Assay [2] can be described thus: probe aLefty1 binding on compound microarray – biochemical, small-molecule microarray, 635/667 nm fluorescence, primary screen (AID 1153).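 Further: score merges spot fluorescence with signal-to-noise ratio from the scanned slide images.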 The settings on record: higher = more signal.
The nature of assay [3]: plasmodial surface anion channel blockers, osmotic lysis – cell-based, P. falciparum Indochina, OD700, 1 h, primary screen (AID 1154). To be noted: P. falciparum Indochina infected RBC osmotic lysis, higher = more signal, called active from +8 up or from −8 down.
Assay [4] is described as follows: plasmodial surface anion channel blockers, osmotic lysis – cell-based, P. falciparum Indochina, OD700, 2 h, primary screen (AID 1155).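 Further: lysis reports solute entry through the parasite surface anion channel PSAC.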 The settings on record: P. falciparum Indochina infected erythrocytes, higher = more signal, called active from +8 up or from −8 down.
Assay [5] is described as follows: changes in parasitized red cell lysis, either direction – P. falciparum Indochina, OD700, 3 h, PSAC antagonist project, primary screen (AID 1156). The settings on record: P. falciparum-infected erythrocytes, osmotic lysis, higher = more signal, called active from +8 up or from −8 down.
Assay [6] is described as follows: plasmodial surface anion channel blockers, osmotic lysis – cell-based, P. falciparum Indochina, OD700, 18 h, primary screen (AID 1157). The settings on record: P. falciparum Indochina infected erythrocytes, osmotic lysis OD700, 18 h; higher = more signal, called active from +8 up or from −8 down.
Assay [7] can be described thus: S6 kinase pathway phospho-S6 level changes – cell-based, A549, cytoblot, luminescence, serum-stimulated, primary screen (AID 1158).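 Further: serum-stimulated A549 lung adenocarcinoma cells; signal is phosphorylated S6 detected by cytoblot immunostaining with HRP secondary.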 To be noted: 5 h, higher = more signal.
The target in assay [8] is NADPH oxidase 2 (Homo sapiens) (UniProt P04839). The experiment in a line: compounds shifting NOX2 Amplex Red fluorescence – cell-based, HEK293-NOX2, PMA-stimulated, NOX inhibitor project, primary screen (AID 1159). Further: test concentration not given here. The settings on record: 45 min, higher = more signal, called active from +8 up or from −8 down.
The target in assay [9] is NADPH oxidase 4 (Homo sapiens) (UniProt Q9NPH5). As to the kind of experiment: compounds shifting NOX4 Amplex Red fluorescence – cell-based, HEK293-NOX4, tetracycline-induced, NOX inhibitor project, primary screen (AID 1160). The settings on record: HEK293-NOX4, Amplex Red H2O2 fluorescence, 45 min; higher = more signal, called active from +8 up or from −8 down.
Assay [10] addresses NADPH oxidase 5 (Homo sapiens) (UniProt Q96PH1). As to the kind of experiment: compounds shifting NOX5 Amplex Red fluorescence – cell-based, HEK293-NOX5, NOX inhibitor project, primary screen (AID 1161). To be noted: HEK293-NOX5, ionomycin, 45 min, higher = more signal.
A short description of assay [11]: compound effects on lung adenocarcinoma cell viability – A549, calcein-AM fluorescence, 48 h, basal, profiling panel (AID 1162). Further: test concentration not given here. The settings on record: higher = more signal.
Assay [12] in a line: compound effects on differentiated 3T3-L1 adipocyte viability – cell-based, 3T3-L1 adipocytes, calcein-AM fluorescence, 48 h, basal, profiling panel (AID 1163). Further: test concentration not given here. The settings on record: 3T3-L1 adipocytes viability, higher = more signal.
A short description of assay [13]: compound effects on hepatocellular carcinoma cell viability – HepG2, calcein-AM fluorescence, 48 h, basal, profiling panel (AID 1164). Further: test concentration not given here. To be noted: higher = more signal.
Assay [14] in a line: compound effects on multiple myeloma cell viability – MM1S, calcein-AM fluorescence, 48 h, basal, profiling panel (AID 1165).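 Further: viability of MM1S multiple myeloma cells under basal unstimulated conditions; test concentration not given here.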 To be noted: higher = more signal.
A short description of assay [15]: calcein-AM signal in unstimulated myeloma cells – cell-based, calcein-AM fluorescence, 48 h, PK04 Diversity Set, profiling panel (AID 1166).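 Further: cells grown under basal conditions without added stimulus; test concentration not given here.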 The settings on record: RPMI8226 myeloma viability, higher = more signal.
Assay [16] in a line: JC-1 mitochondrial signal, unstimulated HepG2 cells – cell-based, JC-1 fluorescence, 24 h, 100 nL compound, profiling panel (AID 1167). Further: test concentration not given here. The settings on record: HepG2 mitochondrial potential, higher = more signal.
Assay [17] can be described thus: JC-1 mitochondrial signal, unstimulated adipocytes – cell-based, JC-1 fluorescence, 3T3-L1 adipocytes, 24 h, 100 nL compound, profiling panel (AID 1168). Further: test concentration not given here. To be noted: JC-1 mitochondrial fluorescence, higher = more signal, called active from +8 up or from −8 down.
Assay [18] is described as follows: JC-1 mitochondrial signal, unstimulated myeloma cells – cell-based, JC-1 fluorescence, RPMI8226, 24 h, 100 nL compound, profiling panel (AID 1169). Further: test concentration not given here. The settings on record: JC-1 mitochondrial potential fluorescence, higher = more signal.
A short description of assay [19]: JC-1 mitochondrial signal, unstimulated MM1S myeloma – cell-based, JC-1 fluorescence, 24 h, 100 nL compound, profiling panel (AID 1170). Further: test concentration not given here. To be noted: MM1S mitochondrial potential, higher = more signal.
A short description of assay [20]: resazurin metabolic signal in A549 cells – cell-based, resazurin fluorescence, 24 h, PK04 Diversity Set, profiling panel (AID 1171). Further: test concentration not given here. The settings on record: A549 viability, higher = more signal, called active from +8 up or from −8 down. On the technique in general: The colour change of resazurin is a common sign of viable cells or microbes.

Sequence of NADPH oxidase 5 (Homo sapiens) (Q96PH1 whole entry, looked up): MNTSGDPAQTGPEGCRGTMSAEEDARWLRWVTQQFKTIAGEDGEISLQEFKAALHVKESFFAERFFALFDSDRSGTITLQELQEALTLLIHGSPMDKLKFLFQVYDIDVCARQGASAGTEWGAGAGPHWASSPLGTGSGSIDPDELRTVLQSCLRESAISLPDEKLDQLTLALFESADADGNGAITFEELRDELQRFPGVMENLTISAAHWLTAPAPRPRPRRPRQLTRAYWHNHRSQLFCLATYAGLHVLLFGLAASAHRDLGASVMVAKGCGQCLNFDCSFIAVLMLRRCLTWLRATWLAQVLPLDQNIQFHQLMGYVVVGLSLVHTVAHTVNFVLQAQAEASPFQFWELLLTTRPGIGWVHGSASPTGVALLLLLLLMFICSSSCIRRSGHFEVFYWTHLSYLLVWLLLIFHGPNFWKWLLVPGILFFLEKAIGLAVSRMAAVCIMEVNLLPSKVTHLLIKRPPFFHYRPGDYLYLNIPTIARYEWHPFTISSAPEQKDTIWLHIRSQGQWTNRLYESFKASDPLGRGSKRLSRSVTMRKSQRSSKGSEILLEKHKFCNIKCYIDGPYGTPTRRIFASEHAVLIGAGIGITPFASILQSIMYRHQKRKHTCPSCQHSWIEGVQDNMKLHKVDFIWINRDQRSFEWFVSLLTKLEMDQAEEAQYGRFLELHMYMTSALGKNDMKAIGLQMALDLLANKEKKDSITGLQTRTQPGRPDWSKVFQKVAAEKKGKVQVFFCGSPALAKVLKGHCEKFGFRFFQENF
Sequence of NADPH oxidase 4 (Homo sapiens) (Q9NPH5 whole entry, looked up): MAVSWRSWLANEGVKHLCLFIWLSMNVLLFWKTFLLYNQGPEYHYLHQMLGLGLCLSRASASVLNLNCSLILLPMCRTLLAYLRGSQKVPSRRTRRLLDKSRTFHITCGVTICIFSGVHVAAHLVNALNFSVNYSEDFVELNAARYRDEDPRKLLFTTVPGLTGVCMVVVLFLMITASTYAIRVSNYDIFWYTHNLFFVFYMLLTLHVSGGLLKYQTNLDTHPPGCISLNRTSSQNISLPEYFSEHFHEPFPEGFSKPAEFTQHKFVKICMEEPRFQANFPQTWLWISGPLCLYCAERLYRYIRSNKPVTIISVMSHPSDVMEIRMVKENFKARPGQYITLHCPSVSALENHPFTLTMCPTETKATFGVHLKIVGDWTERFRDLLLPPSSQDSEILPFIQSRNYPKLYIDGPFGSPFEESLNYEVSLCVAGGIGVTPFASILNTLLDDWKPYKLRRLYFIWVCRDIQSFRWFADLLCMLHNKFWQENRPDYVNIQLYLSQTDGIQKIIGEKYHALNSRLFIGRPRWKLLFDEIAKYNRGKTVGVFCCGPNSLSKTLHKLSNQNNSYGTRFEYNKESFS
Sequence of NADPH oxidase 2 (Homo sapiens) (P04839 whole entry, looked up): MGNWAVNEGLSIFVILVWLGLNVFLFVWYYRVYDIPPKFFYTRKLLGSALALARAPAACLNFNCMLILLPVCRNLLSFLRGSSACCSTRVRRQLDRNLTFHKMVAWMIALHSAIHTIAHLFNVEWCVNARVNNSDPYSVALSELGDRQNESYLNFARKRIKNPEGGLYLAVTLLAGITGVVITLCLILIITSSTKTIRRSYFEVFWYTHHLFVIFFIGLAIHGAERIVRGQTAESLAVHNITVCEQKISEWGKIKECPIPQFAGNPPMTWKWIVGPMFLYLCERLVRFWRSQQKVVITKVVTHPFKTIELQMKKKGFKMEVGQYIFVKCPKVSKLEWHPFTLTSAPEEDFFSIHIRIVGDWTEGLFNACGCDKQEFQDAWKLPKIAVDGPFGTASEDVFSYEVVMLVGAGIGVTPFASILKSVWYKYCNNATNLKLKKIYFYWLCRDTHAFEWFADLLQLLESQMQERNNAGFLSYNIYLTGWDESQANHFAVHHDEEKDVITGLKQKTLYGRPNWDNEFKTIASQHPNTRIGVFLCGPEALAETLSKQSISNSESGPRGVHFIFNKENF

As to `C=CCC(OC(C)=O)[C@@H]1[C@@H](N(Cc2ccc(-c3ccccc3)cc2)C(=O)c2ccc(-c3ccccc3)cc2)c2cc(OCCCO)ccc2N1C(=O)Cc1ccc(OC)cc1` (stereo not given in full), the z-score in assay [1] was -0.685 (inactive); in [3] it was 0.572 (inactive); in assay [4], -0.402 (inactive); in assay [5], -0.501 (inactive); in assay [6] it was -0.184 (inactive); in assay [7], -0.192. Moreover, the z-score is -1.56 (inactive) in assay [8]; 1.2 (inactive) in [9]; 1.41 in [10]; -0.111 in assay [11]; 0.6 in assay [12]; 0.551 in assay [13]. Further, the z-score in assay [14] was -0.769; in assay [15] it was -0.904; in [16] it was 0.424; in assay [17], -0.972 (inactive); in [18], -0.0615; in [19], -0.142. Moreover, the z-score in assay [20] was 0.78 (inactive). This compound registered a composite z-score in assay [2] of 0.149.

As to `Cc1ccc(S[C@]2(C(=O)NC(C)C)CC(=O)N(Cc3cc(C(F)(F)F)cc(C(F)(F)F)c3)[C@@H]2c2ccc(CO)cc2I)cc1`, the z-score in assay [1] is 0.191 (inactive); in assay [3], 3.22 (inactive); in assay [4], 0.504 (inactive); in assay [5], -0.365 (inactive); in assay [6], 0.132 (inactive); in assay [7], -0.398. Also, the z-score in assay [8] was 1.57 (inactive); in [9], -1.07 (inactive); in assay [10], 2.23; in assay [11], 0.813; in [12], -0.477; in assay [13], 0.678. The z-score in assay [14] is -1.66; in [15], -2.24; in assay [16], 0.517; in assay [17], 0.667 (inactive); in assay [18], -0.455; in assay [19] it was -1.79. Further, in assay [20], the z-score was -0.101 (inactive). The composite z-score in assay [2] was -0.136.

As to `CO[C@H]1COC(=O)[C@H](C)NC(=O)CC=C[C@@H](C)[C@H](NS(=O)(=O)c2ccc(C)cc2)COC(=O)[C@@H](OCc2ccccc2)C=C[C@@H]1C`, the z-score is 0.117 (inactive) in [1]; 0.655 (inactive) in assay [3]; 0.637 (inactive) in assay [4]; 0.416 (inactive) in assay [5]; -0.14 (inactive) in assay [6]; 0.215 in [7]. The z-score in assay [8] is 1.4 (inactive); in [9] it was 0.815 (inactive); in assay [10], 0.2; in assay [11] it was 0.0987; in assay [12] it was 0.901; in assay [13], 0.0331. In addition, the z-score in [14] is -0.31; in [15] it was 0.102; in assay [16], 1.04; in assay [17], 0.315 (inactive); in assay [18] it was -0.729; in assay [19] it was 1.02. For the same compound, the z-score in [20] was 0.559 (inactive). The composite z-score in [2] was -0.303.

For `C[C@H]1COC(=O)[C@H](Cc2ccccc2)NC(=O)[C@@H](C)COC(=O)[C@H](Cc2ccccc2)NC1=O`, the z-score is -0.0556 (inactive) in assay [1]; 0.162 (inactive) in [3]; -0.643 (inactive) in [4]; -0.295 (inactive) in assay [5]; -1.93 (inactive) in [6]; 1.58 in [7]. In addition, the z-score was 0.915 (inactive) in assay [8]; 0.838 (inactive) in [9]; 0.253 in assay [10]; -0.429 in assay [11]; 1.27 in assay [12]; 0.0613 in assay [13]. The z-score was 0.244 in assay [14]; 1.03 in [15]; 0.827 in assay [16]; 0.382 (inactive) in assay [17]; -0.405 in [18]; 0.0881 in assay [19]. In assay [20], the z-score is 0.512 (inactive). The composite z-score in [2] is -0.239.
